Article PMC13083723 (Patterns, 2026)
About 190 (3.5%) of roughly 5,400 compounds showed an effect of 50% or more. The sample as a whole holds a higher share of strong results than the screen did.

system: Vero-E6; experiment: primary screen, phospholipidosis by LipidTOX staining; higher = more effect of the substance; conditions: 10 µM
How it was run: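 Drug-induced phospholipidosis detected with HCS LipidTOX Red reagent in Vero-E6 cells. Compounds tested at 10 μM, with amiodarone (10 μM) as positive control and DMSO (0.1 v/v %) as vehicle.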

| SMILES | result_ITMP [%] |
| --- | --- |
| COCC(=O)O[C@]1(CCN(C)CCCc2nc3ccccc3[nH]2)CCc2cc(F)ccc2[C@@H]1C(C)C | 88.2 |
| CN1C/C=C/CCOc2cccc(c2)-c2ccnc(n2)Nc2cccc(c2)C1 | -2.04 |
| C=C1C(=O)O[C@H]2[C@H]1CC/C(C)=C/CC[C@@]1(C)O[C@@H]21 [R4A_0002204_002 / SPE_K34851558] | 16.6 |
| C=C1CC[C@H](O)C/C1=C/C=C1\CCC[C@]2(C)[C@@H]([C@H](C)CCCC(C)(C)O)CC[C@@H]12 | -0.38 |
| CN1[C@@H]2CC[C@H]1C[C@@H](OC(=O)N1Cc3ccccc3NC1=O)C2 | -1.56 |
| COc1cc(N2CCC(N3CCN(C)CC3)CC2)ccc1Nc1ncc(Cl)c(Nc2ccccc2S(=O)(=O)C(C)C)n1 | -2.93 |
| CNCCC(Oc1ccc(C(F)(F)F)cc1)c1ccccc1 (stereo not drawn) | 54.3 |
| C[C@H](Nc1ncnc2[nH]cnc12)c1cc2ccc(F)cc2nc1-c1ccccn1 [R4A_0002240_001 / SPE_A58947127] | 4.77 |
| Cc1noc(-c2ccc(-c3ccc(CC(=O)[O-])cc3)cc2)c1NC(=O)O[C@H](C)c1ccccc1 | -0.34 |
| CO[C@@]12[C@@H]3NC3CN1C1=C(C(=O)C(N)=C(C)C1=O)[C@@H]2COC(N)=O (stereo partly drawn) | 0.39 |
| COc1ccc2c(c1)N(C[C@H](C)CN(C)C)c1ccccc1S2 | 53 |
| Cc1cccc(C)c1NC(=O)CN1CCCCCC1 | -0.91 |
| C=C1/C(=C\C=C2/CCC[C@]3(C)[C@@H]([C@H](C)/C=C/[C@@H](O)C4CC4)CC[C@@H]23)C[C@@H](O)C[C@@H]1O | -1.18 |
| CN1C[C@@H]2c3ccccc3Oc3ccc(Cl)cc3[C@H]2C1.CN1C[C@H]2c3ccccc3Oc3ccc(Cl)cc3[C@@H]2C1 | 65.2 |
| Cn1cc(/C=C2/C(=O)Nc3cccnc32)c2ccccc21 | 2.75 |
| O=C(O)C[CH2][Ge](=[O])[O][Ge](=[O])[CH2]CC(=O)O | -3.6 |
| COc1cccc(CCc2ccccc2OCC[C@@H]2C[C@@H](O)CN2C)c1 | 90.4 |
| CN1CCC2=C(C1)C(c1ccccc1)c1ccccc12 (stereo not drawn) | 6.76 |
| CN1CCC2=C(C1)c1ccccc1Cc1ccccc12 | 52.7 |
| CCn1c(-c2ccc(Cl)cc2)n[nH]c1=O | -4.76 |

| SMILES | result_ITMP [%] |
| --- | --- |
| CNCC/C=C/c1cccnc1 | -4.64 |
| Cc1cc(Nc2cc(CN3CCOCC3)c3nc(C)c(Cc4ccc(Cl)cc4F)n3n2)[nH]n1 | 13 |
| O=C(C1CCCCC1)N1CC(=O)N2CCc3ccccc3C2C1 (stereo not drawn) | -5.83 |
| C[C@H](Oc1cc(-c2cnn(C3CCNCC3)c2)cnc1N)c1c(Cl)ccc(F)c1Cl | 70.2 |
| CN/C(=N\C#N)NCCSCc1nc[nH]c1C | -2.74 |
| O=C1[N-]C(=O)C(c2ccccc2)(c2ccccc2)N1 | -1.89 |
| C[CH2][Hg][S]c1ccccc1C(=O)[O-] | 6.82 |
| CCCCCCCCCCCCCCCC(=O)OC[C@@H](NC(=O)C(Cl)Cl)[C@H](O)c1ccc([N+](=O)[O-])cc1 | -1.35 |
| Cc1onc(-c2c(F)cccc2Cl)c1C(=O)N[C@@H]1C(=O)N2[C@@H]1SC(C)(C)[C@@H]2C(=O)[O-] | -6.63 |
| CC(C)Oc1ccc(-c2nc(-c3cccc4c3CCC4NCCC(=O)O)no2)cc1C#N (stereo not drawn) | -0.21 |
| COC(=O)/C=C/C(=O)N[C@@H]1CC[C@@]2(O)C3Cc4ccc(O)c5c4[C@@]2(CCN3CC2CC2)[C@H]1O5 | -2 |
| C[C@]12C=CC(=O)N[C@@H]1CC[C@@H]1[C@@H]2CC[C@]2(C)[C@@H](C(=O)Nc3cc(C(F)(F)F)ccc3C(F)(F)F)CC[C@@H]12 | -3.63 |
| Clc1ccc(Nc2nnc(Cc3ccncc3)c3ccccc23)cc1 | -1.32 |
| COc1cc(OC)cc(N(CCNC(C)C)c2ccc3ncc(-c4cnn(C)c4)nc3c2)c1 | 55.2 |
| O=C(c1ccc(OCCN2CCCCC2)cc1)c1c(-c2ccc(O)cc2)sc2cc(O)ccc12 | 74.6 |
| COc1ccc(C(=O)NCc2ccc(OCCN(C)C)cc2)cc1OC | 6.48 |
| COc1ccc(F)c(F)c1C(=O)c1cnc(NC2CCN(S(C)(=O)=O)CC2)nc1N | 16.3 |
| C[N+]1(C)[C@@H]2C[C@@H](OC(=O)C(O)(c3cccs3)c3cccs3)C[C@H]1[C@@H]1O[C@@H]12 | -2.59 |
| O=C([O-])c1cc2cc(Cc3cccnc3)ccc2o1 | -0.95 |
